# Test results: PubChem BioAssay AID1159580 (chemical genetic matrix, 2015)
# Several values for one entry are separate records, joined by “and”; a condition that tells them apart may be missing. Identical values can stand only once. The campaign covered roughly 5,500 compounds. About 2,000 (36%) were called active. Another 18% or so got no clear call; they are omitted. Cut-off read from the data, not from the text of the source: active = normalized growth mostly below about 0.91 (no sharp cut-off); inconclusive = no clear call, values can overlap the other calls; inactive = mostly above about 0.92. The list shows a part of the results.
# Assay: chemical genetic growth profiling, strain panel (AID 1159580);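 note: tested at 20 µM; growth read once vehicle control cultures reached saturation at 30 °C; 1 = growth at the plate median or of vehicle wells; lower values mean less growth of the strain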
# Details: S. cerevisiae deletion strains, growth OD
structure (smiles),measurement,setting,value
CC(=O)O[C@@H]1C[C@@]2(C)[C@H](c3ccoc3)C[C@H]3O[C@]32[C@]2(C)C(=O)C(O)=C3C(C)(C)C(=O)C=C[C@]3(C)C12 (some centres not stated),normalized growth,"locus YAL021C, strain ccr4, stronger effect = lower value",0.983 (inactive)
same,normalized growth,"locus YAL026C, strain drs2, stronger effect = lower value",0.892 (active)
same,normalized growth,"locus YAL030W, strain snc1, stronger effect = lower value",0.968 (inactive)
same,normalized growth,"locus YBL061C, strain skt5, stronger effect = lower value",0.953 (inactive)
same,normalized growth,"locus YBR009C, strain hhf1, stronger effect = lower value",0.867 (active)
same,normalized growth,"locus YBR021W, strain FUR4, stronger effect = lower value",1.05 (inactive)
same,normalized growth,"locus YBR023C, strain chs3, stronger effect = lower value",0.947 (inactive)
same,normalized growth,"locus YBR171W, strain sec66, stronger effect = lower value",0.929 (inactive)
same,normalized growth,"locus YBR229C, strain ROT2, stronger effect = lower value",0.927 (inactive)
same,normalized growth,"locus YBR231C, strain swc5, stronger effect = lower value",0.94 (inactive)
same,normalized growth,"locus YBR279W, strain paf1, stronger effect = lower value",0.97 (inactive)
same,normalized growth,"locus YCL011C, strain gbp2, stronger effect = lower value",0.88 (active)
same,normalized growth,"locus YCL016C, strain dcc1, stronger effect = lower value",0.969 (inactive)
same,normalized growth,"locus YCL029C, strain bik1, stronger effect = lower value",0.907 (active)
same,normalized growth,"locus YCL061C, strain MRC1, stronger effect = lower value",0.96 (inactive)
same,normalized growth,"locus YCL069W, strain vba3, stronger effect = lower value",0.956 (inactive)
same,normalized growth,"locus YCR088W, strain abp1, stronger effect = lower value",0.951 (inactive)
same,normalized growth,"locus YDL005C, strain med2, stronger effect = lower value",0.958 (inactive)
same,normalized growth,"locus YDL035C, strain GPR1, stronger effect = lower value",0.914 (inactive)
same,normalized growth,"locus YDL040C, strain nat1, stronger effect = lower value",0.953 (inactive)
same,normalized growth,"locus YDL074C, strain BRE1, stronger effect = lower value",0.754 (active)
same,normalized growth,"locus YDL101C, strain DUN1, stronger effect = lower value",0.933 (inactive)
same,normalized growth,"locus YDL134C, strain PPH21, stronger effect = lower value",0.921 (inactive)
same,normalized growth,"locus YDL185W, strain tfp1, stronger effect = lower value",0.931 (inactive)
same,normalized growth,"locus YDL192W, strain arf1, stronger effect = lower value",0.822 (active)
same,normalized growth,"locus YDR001C, strain nth1, stronger effect = lower value",0.968 (inactive)
same,normalized growth,"locus YDR069C, strain doa4, stronger effect = lower value",0.942 (inactive)
same,normalized growth,"locus YDR101C, strain arx1, stronger effect = lower value",0.908 (active)
same,normalized growth,"locus YDR137W, strain rgp1, stronger effect = lower value",0.639 (active)
same,normalized growth,"locus YDR150W, strain NUM1, stronger effect = lower value",0.969 (inactive)
same,normalized growth,"locus YDR159W, strain sac3, stronger effect = lower value",0.777 (active)
same,normalized growth,"locus YDR162C, strain NBP2, stronger effect = lower value",0.658 (active)
same,normalized growth,"locus YDR195W, strain ref2",1.04 (inactive)
same,normalized growth,"locus YDR297W, strain sur2, stronger effect = lower value",0.954 (inactive)
same,normalized growth,"locus YDR318W, strain mcm21, stronger effect = lower value",0.844 (active)
same,normalized growth,"locus YDR334W, strain swr1, stronger effect = lower value",0.963 (inactive)
same,normalized growth,"locus YDR335W, strain msn5, stronger effect = lower value",0.969 (inactive)
same,normalized growth,"locus YDR388W, stronger effect = lower value",0.951 (inactive)
same,normalized growth,"locus YDR392W, strain spt3, stronger effect = lower value",0.326 (active)
same,normalized growth,"locus YDR502C, strain sam2, stronger effect = lower value",0.896 (active)
same,normalized growth,"locus YEL003W, strain gim4, stronger effect = lower value",0.927 (inactive)
same,normalized growth,"locus YEL037C, strain rad23, stronger effect = lower value",0.961 (inactive)
same,normalized growth,"locus YEL061C, strain CIN8 (second series), stronger effect = lower value",0.955 (inactive)
same,normalized growth,"locus YEL061C, strain CIN8, stronger effect = lower value",0.965 (inactive)
same,normalized growth,"locus YER015W, strain faa2, stronger effect = lower value",0.966 (inactive)
same,normalized growth,"locus YER016W, strain bim1, stronger effect = lower value",0.953 (inactive)
same,normalized growth,"locus YER110C, stronger effect = lower value",0.953 (inactive)
same,normalized growth,"locus YER111C, strain swi4, stronger effect = lower value",0.94 (inactive)
same,normalized growth,"locus YER155C, strain BEM2 (second series), stronger effect = lower value",0.826 (active)
same,normalized growth,"locus YER155C, strain BEM2, stronger effect = lower value",0.902 (active)
same,normalized growth,"locus YER167W, strain BCK2, stronger effect = lower value",0.896 (active)
same,normalized growth,"locus YFR010W, strain ubp6, stronger effect = lower value",0.955 (inactive)
same,normalized growth,"locus YGL078C, strain dbp3, stronger effect = lower value",0.975 (inactive)
same,normalized growth,"locus YGL086W, strain mad1, stronger effect = lower value",0.839 (active)
same,normalized growth,"locus YGL167C, strain pmr1, stronger effect = lower value",0.957 (inactive)
same,normalized growth,"locus YGL173C, strain kem1, stronger effect = lower value",0.924 (inactive)
same,normalized growth,"locus YGL227W, strain vid30, stronger effect = lower value",0.964 (inactive)
same,normalized growth,"locus YGL240W, strain doc1, stronger effect = lower value",0.94 (inactive)
same,normalized growth,"locus YGL248W, strain PDE1, stronger effect = lower value",0.933 (inactive)
same,normalized growth,"locus YGL253W, strain hxk2, stronger effect = lower value",0.866 (active)
same,normalized growth,"locus YGR078C, strain PAC10, stronger effect = lower value",0.844 (active)
same,normalized growth,"locus YGR135W, strain pre9, stronger effect = lower value",0.954 (inactive)
same,normalized growth,"locus YGR229C, strain SMI1, stronger effect = lower value",0.787 (active)
same,normalized growth,"locus YGR252W, strain gcn5, stronger effect = lower value",0.74 (active)
same,normalized growth,"locus YHR013C, strain ard1, stronger effect = lower value",0.853 (inactive)
same,normalized growth,"locus YHR027C, strain rpn1, stronger effect = lower value",0.965 (inactive)
same,normalized growth,"locus YHR030C, strain SLT2, stronger effect = lower value",0.887 (inactive)
same,normalized growth,"locus YHR079C, strain IRE1 (second series), stronger effect = lower value",0.952 (inactive)
same,normalized growth,"locus YHR079C, strain IRE1, stronger effect = lower value",0.926 (inactive)
same,normalized growth,"locus YHR094C, strain hxt1, stronger effect = lower value",0.957 (inactive)
same,normalized growth,"locus YHR129C, strain ARP1, stronger effect = lower value",0.889 (active)
same,normalized growth,"locus YHR142W, strain chs7, stronger effect = lower value",0.861 (active)
same,normalized growth,"locus YHR200W, strain rpn10, stronger effect = lower value",0.943 (inactive)
same,normalized growth,"locus YIL066C, strain RNR3, stronger effect = lower value",0.766 (active)
same,normalized growth,"locus YIL073C, strain SPO22, stronger effect = lower value",0.811 (inactive)
same,normalized growth,"locus YIL125W, strain kgd1, stronger effect = lower value",0.966 (inactive)
same,normalized growth,"locus YIR030C, strain dcg1, stronger effect = lower value",0.959 (inactive)
same,normalized growth,"locus YJL092W, strain hpr5, stronger effect = lower value",0.945 (inactive)
same,normalized growth,"locus YJL095W, strain BCK1 (second series), stronger effect = lower value",0.967 (inactive)
same,normalized growth,"locus YJL095W, strain BCK1, stronger effect = lower value",0.749 (active) and 0.918 (inactive)
same,normalized growth,"locus YJL115W, strain asf1, stronger effect = lower value",0.98 (inactive)
same,normalized growth,"locus YJL129C, strain trk1, stronger effect = lower value",0.822 (active)
same,normalized growth,"locus YJL134W, strain LCB3, stronger effect = lower value",0.958 (inactive)
same,normalized growth,"locus YJL154C, strain vps35, stronger effect = lower value",0.985 (inactive)
same,normalized growth,"locus YJL164C, strain tpk1, stronger effect = lower value",0.927 (inactive)
same,normalized growth,"locus YJL166W, strain qcr8, stronger effect = lower value",0.873 (active)
same,normalized growth,"locus YJL168C, strain set2, stronger effect = lower value",0.961 (inactive)
